About 2,000 (36%) of roughly 5,500 compounds were called active. Another 18% or so got no clear call; they are omitted. No stated cut-off is given here; in the data, active means normalized growth mostly below about 0.91 (no sharp cut-off); inconclusive means no clear call, values can overlap the other calls; inactive means mostly above about 0.92. This is one part of the list.
Test: chemical genetic growth profiling, strain panel (AID 1159580);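 further: tested at 20 µM; growth read once vehicle control cultures reached saturation at 30 °C; 1 = growth at the plate median or of vehicle wells; lower values mean less growth of the strain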
Conditions: growth OD
[1] = S. cerevisiae deletion strains, locus YBR021W, strain FUR4, hits give low values
[2] = S. cerevisiae deletion strains, locus YBR229C, strain ROT2, hits give low values
[3] = S. cerevisiae deletion strains, locus YCL029C, strain bik1, hits give low values
[4] = S. cerevisiae deletion strains, locus YDL035C, strain GPR1, hits give low values
[5] = S. cerevisiae deletion strains, locus YDL074C, strain BRE1, hits give low values
[6] = S. cerevisiae deletion strains, locus YDL101C, strain DUN1, hits give low values
[7] = S. cerevisiae deletion strains, locus YDL134C, strain PPH21, hits give low values
[8] = S. cerevisiae deletion strains, locus YDL185W, strain tfp1, hits give low values
[9] = S. cerevisiae deletion strains, locus YDL192W, strain arf1, hits give low values
[10] = S. cerevisiae deletion strains, locus YDR101C, strain arx1, hits give low values
[11] = S. cerevisiae deletion strains, locus YDR162C, strain NBP2, hits give low values
[12] = S. cerevisiae deletion strains, locus YDR318W, strain mcm21, hits give low values
[13] = S. cerevisiae deletion strains, locus YDR388W, hits give low values
[14] = S. cerevisiae deletion strains, locus YDR502C, strain sam2, hits give low values
[15] = S. cerevisiae deletion strains, locus YEL061C, strain CIN8, hits give low values
[16] = S. cerevisiae deletion strains, locus YER110C, hits give low values
[17] = S. cerevisiae deletion strains, locus YER155C, strain BEM2, hits give low values
[18] = S. cerevisiae deletion strains, locus YER167W, strain BCK2, hits give low values
[19] = S. cerevisiae deletion strains, locus YGL078C, strain dbp3, hits give low values
[20] = S. cerevisiae deletion strains, locus YGL086W, strain mad1, hits give low values
[21] = S. cerevisiae deletion strains, locus YGL248W, strain PDE1, hits give low values
[22] = S. cerevisiae deletion strains, locus YGR135W, strain pre9, hits give low values
[23] = S. cerevisiae deletion strains, locus YGR229C, strain SMI1, hits give low values
[24] = S. cerevisiae deletion strains, locus YGR252W, strain gcn5, hits give low values
[25] = S. cerevisiae deletion strains, locus YHR030C, strain SLT2, hits give low values
[26] = S. cerevisiae deletion strains, locus YHR079C, strain IRE1 (second series), hits give low values
[27] = S. cerevisiae deletion strains, locus YHR094C, strain hxt1, hits give low values
[28] = S. cerevisiae deletion strains, locus YHR129C, strain ARP1, hits give low values
[29] = S. cerevisiae deletion strains, locus YHR200W, strain rpn10, hits give low values
[30] = S. cerevisiae deletion strains, locus YIL066C, strain RNR3, hits give low values
[31] = S. cerevisiae deletion strains, locus YIL073C, strain SPO22, hits give low values
[32] = S. cerevisiae deletion strains, locus YIL125W, strain kgd1, hits give low values
[33] = S. cerevisiae deletion strains, locus YIR030C, strain dcg1, hits give low values
[34] = S. cerevisiae deletion strains, locus YJL095W, strain BCK1, hits give low values
[35] = S. cerevisiae deletion strains, locus YJL134W, strain LCB3, hits give low values
[36] = S. cerevisiae deletion strains, locus YJL168C, strain set2, hits give low values
[37] = S. cerevisiae deletion strains, locus YJL187C, strain SWE1 (second series), hits give low values
[38] = S. cerevisiae deletion strains, locus YKL009W, strain mrt4, hits give low values
[39] = S. cerevisiae deletion strains, locus YKL068W, hits give low values
[40] = S. cerevisiae deletion strains, locus YKL085W, strain MDH1 (second series), hits give low values
[41] = S. cerevisiae deletion strains, locus YKL085W, strain MDH1, hits give low values
[42] = S. cerevisiae deletion strains, locus YKR001C, strain vps1, hits give low values
[43] = S. cerevisiae deletion strains, locus YLR039C, strain RIC1, hits give low values
[44] = S. cerevisiae deletion strains, locus YLR058C, strain SHM2, hits give low values
[45] = S. cerevisiae deletion strains, locus YLR102C, strain apc9, hits give low values
[46] = S. cerevisiae deletion strains, locus YLR268W, strain sec22, hits give low values
[47] = S. cerevisiae deletion strains, locus YLR371W, strain rom2, hits give low values
[48] = S. cerevisiae deletion strains, locus YLR418C, strain cdc73, hits give low values
[49] = S. cerevisiae deletion strains, locus YML016C, strain PPZ1, hits give low values
[50] = S. cerevisiae deletion strains, locus YML032C, strain rad52, hits give low values
[51] = S. cerevisiae deletion strains, locus YML124C, strain tub3, hits give low values
[52] = S. cerevisiae deletion strains, locus YMR078C, strain ctf18, hits give low values
[53] = S. cerevisiae deletion strains, locus YMR223W, strain ubp8, hits give low values
[54] = S. cerevisiae deletion strains, locus YMR307W, strain GAS1, hits give low values
[55] = S. cerevisiae deletion strains, locus YNL067W, strain RPL9B, hits give low values
[56] = S. cerevisiae deletion strains, locus YNL233W, strain BNI4, hits give low values
[57] = S. cerevisiae deletion strains, locus YNL250W, strain rad50, hits give low values
[58] = S. cerevisiae deletion strains, locus YNL271C, strain bni1, hits give low values
[59] = S. cerevisiae deletion strains, locus YNL298W, strain CLA4, hits give low values
[60] = S. cerevisiae deletion strains, locus YNL307C, strain MCK1, hits give low values
[61] = S. cerevisiae deletion strains, locus YNR052C, strain pop2, hits give low values
[62] = S. cerevisiae deletion strains, locus YOL012C, strain htz1
[63] = S. cerevisiae deletion strains, locus YOL147C, strain pex11, hits give low values
[64] = S. cerevisiae deletion strains, locus YOR061W, strain CKA2, hits give low values
[65] = S. cerevisiae deletion strains, locus YOR069W, strain VPS5, hits give low values
[66] = S. cerevisiae deletion strains, locus YOR136W, strain idh2, hits give low values
[67] = S. cerevisiae deletion strains, locus YOR144C, strain elg1, hits give low values
[68] = S. cerevisiae deletion strains, locus YOR184W, strain ser1, hits give low values
[69] = S. cerevisiae deletion strains, locus YOR316C, strain cot1, hits give low values
[70] = S. cerevisiae deletion strains, locus YPL241C, strain CIN2, hits give low values
[71] = S. cerevisiae deletion strains, locus YPR119W, strain clb2, hits give low values
[72] = S. cerevisiae deletion strains, locus YPR141C, strain kar3, hits give low values
[73] = S. cerevisiae deletion strains, locus YPR163C, strain tif3, hits give low values
[74] = S. cerevisiae deletion strains, locus YPR167C, strain met16, hits give low values
[75] = S. cerevisiae deletion strains, strain wtn01, hits give low values

Measured: normalized growth

C=C1C([C@]2(C)C(CC(=O)OC)[C@@](C)(COC(C)=O)OC(=O)C[C@@H]2OC(C)=O)[C@@H](OC=O)[C@H](OC(=O)C(O)C(C)CC)[C@@]2(C)[C@H](c3ccoc3)CC(=O)C12O (some centres undefined)
inactive: [1] 0.996 | [2] 1 | [3] 1.02 | [4] 1.01 | [5] 1.02 | [6] 1.02 | [7] 1.01 | [8] 1.01 | [9] 1.01 | [10] 1 | [11] 1.02 | [12] 1.01 | [13] 0.998 | [14] 1.01 | [15] 1 | [16] 1.01 | [17] 1.01 | [18] 1 | [19] 1.02 | [20] 1 | [21] 1.01 | [22] 1.04 | [23] 1.06 | [24] 1.03 | [25] 1.01 | [26] 1.02 | [27] 1.01 | [28] 1.01 | [29] 0.995 | [30] 1.01 | [31] 1.09 | [32] 1 | [33] 1.01 | [34] 1.04 | [35] 1.01 | [36] 1.01 | [37] 1.02 | [38] 0.994 | [39] 1.01 | [40] 0.999 | [41] 0.999 | [42] 1.02 | [43] 1.09 | [44] 1.01 | [45] 1.01 | [46] 1 | S. cerevisiae deletion strains, locus YLR342W, strain FKS1 (second series), hits give low values 1.01 | [47] 1.01 | [48] 1.03 | [49] 1 | [50] 0.991 | [51] 1.01 | [52] 1.02 | [53] 1.01 | [54] 1.1 | [55] 1.02 | S. cerevisiae deletion strains, locus YNL153C, strain GIM3, hits give low values 1.01 | [56] 1.03 | [57] 1.01 | [58] 1.01 | [59] 1.03 | [60] 1.01 | S. cerevisiae deletion strains, locus YNL322C, strain KRE1, hits give low values 1.01 | [61] 1.01 | S. cerevisiae deletion strains, locus YOL006C, strain TOP1, hits give low values 1.04 | [62] 0.797 | [63] 1.01 | [64] 1 | [65] 1.01 | [66] 1 | [67] 1 | [68] 1.01 | [69] 1.01 | [70] 1.01 | [71] 1.01 | [72] 1.02 | [73] 1.01 | [74] 1.01 | [75] 0.997

C=C1C([C@]2(C)C(CC(=O)OC)[C@@](C)(COC(C)=O)OC(=O)C[C@@H]2OC(C)=O)[C@@H](OC=O)[C@H](OC(=O)C(OC(C)=O)C(C)CC)[C@@]2(C)[C@H](c3ccoc3)CC(=O)C12O (some centres undefined)
inactive: S. cerevisiae deletion strains, locus YAL013W, strain DEP1, hits give low values 1.03 | [1] 1.03 | [2] 1.01 | [3] 1.03 | [4] 1.01 | [5] 1.04 | [6] 1.03 | [7] 1.03 | [8] 1.03 | [9] 1.03 | [10] 1.01 | S. cerevisiae deletion strains, locus YDR150W, strain NUM1, hits give low values 1.03 | [11] 1.02 | [12] 1.03 | [13] 1.03 | [14] 1.04 | [15] 1.02 | [16] 1.03 | [17] 1.02 | [18] 1.01 | [19] 1.04 | [20] 1.04 | [21] 1.02 | [22] 1.03 | [23] 1.08 | [24] 1.03 | [25] 1.02 | [26] 1.03 | [27] 1.04 | [28] 1.02 | [29] 1.03 | [30] 1 | [31] 1.06 | [32] 1.02 | [33] 1.03 | [34] 1.04 | [35] 1.02 | [36] 1.03 | [37] 1.03 | [38] 0.952 | [39] 1.03 | S. cerevisiae deletion strains, locus YKL190W, strain CNB1, hits give low values 1.01 | [42] 1.03 | [43] 1.09 | [44] 1.01 | [45] 1.03 | [46] 1.02 | S. cerevisiae deletion strains, locus YLR330W, strain CHS5, hits give low values 1.02 | [47] 1.03 | [48] 1.07 | [49] 1.01 | [50] 1.03 | [51] 1.03 | [52] 1.03 | [53] 1.03 | [54] 1.04 | [55] 1.03 | [56] 1.03 | [57] 1.01 | [58] 1.03 | [59] 1.02 | [60] 1.02 | [61] 1.04 | [62] 1.2 | [63] 1.03 | [64] 1.02 | [65] 1.02 | [66] 1.03 | [67] 1.04 | [68] 1.02 | [69] 1.03 | [70] 1.02 | [71] 1.02 | [72] 1.02 | [73] 1.04 | [74] 1.03 | [75] 1.01 | S. cerevisiae strains, strain wild type, hits give low values 1.03
active: [40] 1.16 [resistant] | [41] 1.16 [resistant]
